Reference: article PMC5540273 (PLoS ONE, 2017)
Read-outs that look alike come from different tables or passages of the source.

Legend:
[1] = test system: RIPK2; conditions: concentration: 1 μM, replicates: in singlicate; n = 1
[2] = test system: RIPK4; conditions: concentration: 1 μM, replicates: in singlicate; n = 1
[3] = test system: RIPK5; conditions: concentration: 1 μM, replicates: in singlicate; n = 1
[4] = test system: ROCK1; conditions: n = 1
[5] = test system: ROCK2; conditions: concentration: 1 μM, replicates: in singlicate; n = 1
[6] = test system: ROS1; conditions: concentration: 1 μM, replicates: in singlicate; n = 1
[7] = test system: RPS6KA4(Kin.Dom.1-N-terminal); conditions: concentration: 1 μM, replicates: in singlicate; n = 1
[8] = test system: RPS6KA4(Kin.Dom.2-C-terminal); conditions: concentration: 1 μM, replicates: in singlicate; n = 1
[9] = test system: RPS6KA5(Kin.Dom.1-N-terminal); conditions: concentration: 1 μM, replicates: in singlicate; n = 1
[10] = test system: RPS6KA5(Kin.Dom.2-C-terminal); conditions: concentration: 1 μM, replicates: in singlicate; n = 1
[11] = test system: T1, RSK1(Kin.Dom.1-N-terminal); conditions: concentration: 1 μM, replicates: in singlicate; n = 1
T1 construct: gene RPS6KA1

[12] = test system: T2, RSK1(Kin.Dom.2-C-terminal); conditions: concentration: 1 μM, replicates: in singlicate; n = 1
T2 construct: gene RPS6KA1

[13] = test system: T3, RSK2(Kin.Dom.1-N-terminal); conditions: concentration: 1 μM, replicates: in singlicate; n = 1
T3 construct: gene RPS6KA3

[14] = test system: T4, RSK2(Kin.Dom.2-C-terminal); conditions: concentration: 1 μM, replicates: in singlicate; n = 1
T4 construct: gene RPS6KA3

[15] = test system: T5, RSK3(Kin.Dom.1-N-terminal); conditions: concentration: 1 μM, replicates: in singlicate; n = 1
T5 construct: gene RPS6KA2

[16] = test system: T6, RSK3(Kin.Dom.2-C-terminal); conditions: concentration: 1 μM, replicates: in singlicate; n = 1
T6 construct: gene RPS6KA2

[17] = test system: T7, RSK4(Kin.Dom.1-N-terminal); conditions: concentration: 1 μM, replicates: in singlicate; n = 1
T7 construct: gene RPS6KA6

[18] = test system: T8, RSK4(Kin.Dom.2-C-terminal); conditions: concentration: 1 μM, replicates: in singlicate; n = 1
T8 construct: gene RPS6KA6

[19] = test system: S6K1; conditions: concentration: 1 μM, replicates: in singlicate; n = 1
[20] = test system: SBK1; conditions: concentration: 1 μM, replicates: in singlicate; n = 1
[21] = concentration: 1 μM, replicates: in singlicate
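Note: KINOMEscan kinase panel screen.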

SMILES: Cc1cccc(-c2cc(-c3c[nH]nc3-c3ccccn3)ccn2)c1 [GW679395]
- %Inh [1]: 36%
- %Inh [2]: 12%
- %Inh [3]: 6%
- %Inh [4, 21]: 0%
- %Inh [5]: 10%
- %Inh [6]: 0%
- %Inh [7]: 1%
- %Inh [8]: 0%
- %Inh [9]: 0%
- %Inh [10]: 37%
- %Inh [11]: 9%
- %Inh [12]: 0%
- %Inh [13]: 0%
- %Inh [14]: 7%
- %Inh [15]: 6%
- %Inh [16]: 12%
- %Inh [17]: 0%
- %Inh [18]: 49%
- %Inh [19]: 0%
- %Inh [20]: 5%

SMILES: CN1C(=O)C(Nc2ccccc2)=C(c2ccccc2)C1=O [SB-300079]
- %Inh [1]: 0%
- %Inh [2]: 5%
- %Inh [3]: 25%
- %Inh [4, 21]: 7%
- %Inh [5]: 43%
- %Inh [6]: 0%
- %Inh [7]: 8%
- %Inh [8]: 0%
- %Inh [9]: 0%
- %Inh [10]: 9%
- %Inh [11]: 8%
- %Inh [12]: 0%
- %Inh [13]: 37%
- %Inh [14]: 0%
- %Inh [15]: 0%
- %Inh [16]: 0%
- %Inh [17]: 10%
- %Inh [18]: 12%
- %Inh [19]: 0%
- %Inh [20]: 0%

SMILES: CCCNC(=O)Nc1ccc(Oc2ncnc3ccn(C)c23)cc1
- %Inh [1]: 0%
- %Inh [2]: 13%
- %Inh [3]: 34%
- %Inh [4, 21]: 0%
- %Inh [5]: 6%
- %Inh [6]: 0%
- %Inh [7]: 0%
- %Inh [8]: 0%
- %Inh [9]: 23%
- %Inh [10]: 6%
- %Inh [11]: 14%
- %Inh [12]: 13%
- %Inh [13]: 27%
- %Inh [14]: 0%
- %Inh [15]: 0%
- %Inh [16]: 5%
- %Inh [17]: 25%
- %Inh [18]: 0%
- %Inh [19]: 0%
- %Inh [20]: 20%

SMILES: CCn1c(-c2nonc2N)nc2ccccc21 [SB-693162/GW549034]
- %Inh [1]: 0%
- %Inh [2]: 6%
- %Inh [3]: 53%
- %Inh ([4]; 1 µM): 78%
- %Inh [5]: 76%
- %Inh [6]: 0%
- %Inh [7]: 0%
- %Inh [8]: 40%
- %Inh [9]: 0%
- %Inh [10]: 0%
- %Inh [11]: 6%
- %Inh [12]: 4%
- %Inh [13]: 41%
- %Inh [14]: 3%
- %Inh [15]: 4%
- %Inh [16]: 19%
- %Inh [17]: 48%
- %Inh [18]: 15%
- %Inh [19]: 43%
- %Inh [20]: 22%

SMILES: COC(=O)c1c(-c2ccccc2)c2cc(Br)ccc2c(=O)n1Cc1ccc(NC(=O)CCC(=O)O)cc1
- %Inh [1]: 12%
- %Inh [2]: 20%
- %Inh [3]: 21%
- %Inh [4, 21]: 8%
- %Inh [5]: 0%
- %Inh [6]: 0%
- %Inh [7]: 0%
- %Inh [8]: 9%
- %Inh [9]: 23%
- %Inh [10]: 0%
- %Inh [11]: 0%
- %Inh [12]: 5%
- %Inh [13]: 0%
- %Inh [14]: 29%
- %Inh [15]: 16%
- %Inh [16]: 15%
- %Inh [17]: 0%
- %Inh [18]: 26%
- %Inh [19]: 0%
- %Inh [20]: 1%

SMILES: CCc1nc(-c2cccc(C)c2)c(-c2ccncc2)s1
- %Inh [1]: 76%
- %Inh [2]: 7%
- %Inh [3]: 0%
- %Inh [4, 21]: 0%
- %Inh [5]: 0%
- %Inh [6]: 11%
- %Inh [7]: 2%
- %Inh [8]: 0%
- %Inh [9]: 0%
- %Inh [10]: 18%
- %Inh [11]: 0%
- %Inh [12]: 91.2%
- %Inh [13]: 0%
- %Inh [14]: 0%
- %Inh [15]: 11%
- %Inh [16]: 10%
- %Inh [17]: 0%
- %Inh [18]: 94.6%
- %Inh [19]: 0%
- %Inh [20]: 0%

SMILES: Cn1c(=O)c(F)c(Nc2ccc(I)cc2F)c2c(=O)n(OC[C@H](O)CO)cnc21
- %Inh [1]: 15%
- %Inh [2]: 3%
- %Inh [3]: 0%
- %Inh [4, 21]: 0%
- %Inh [5]: 0%
- %Inh [6]: 0%
- %Inh [7]: 25%
- %Inh [8]: 0%
- %Inh [9]: 0%
- %Inh [10]: 9%
- %Inh [11]: 18%
- %Inh [12]: 12%
- %Inh [13]: 39%
- %Inh [14]: 38%
- %Inh [15]: 11%
- %Inh [16]: 1%
- %Inh [17]: 0%
- %Inh [18]: 6%
- %Inh [19]: 0%
- %Inh [20]: 0%

SMILES: COc1cccc(C2=C(N(C)c3ccccc3)C(=O)NC2=O)c1 [SB-334865]
- %Inh [1]: 17%
- %Inh [2]: 19%
- %Inh [3]: 0%
- %Inh [4, 21]: 0%
- %Inh [5]: 12%
- %Inh [6]: 0%
- %Inh [7]: 8%
- %Inh [8]: 0%
- %Inh [9]: 20%
- %Inh [10]: 0%
- %Inh [11]: 0%
- %Inh [12]: 0%
- %Inh [13]: 0%
- %Inh [14]: 5%
- %Inh [15]: 11%
- %Inh [16]: 5%
- %Inh [17]: 0%
- %Inh [18]: 19%
- %Inh [19]: 10%
- %Inh [20]: 0%
